Screening data from PubChem.
Shown is part of a subset that was picked to be rich in hits.
Methyltransferases: Primary Screen for Target Class Profiling of Small Molecule Inhibitors of Methyltransferases. purified enzyme, MTase-Glo SAH luminescence; stronger effect = lower value. calls only at 40 µM. hit rate 3.9% among 25,000; call rule not given here
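Each enzyme was assayed with SAM and its substrate. SAH formation detected by MTase-Glo luminescence; single-point 40 uM screen[…].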
Starred values were filed as active, the others as inactive; i = inactive; + = active, no number. % is scaled to controls: 0 for no effect and ±100 for the full control effect.

SMILES	Methyltransferases
CN1C(=O)c2cc(C(=O)NCc3cccc(Br)c3)nn2CC1(C)C(=O)NCc1ccc(F)cc1 (stereo not drawn)	i
Cc1cccc(NC(=O)CSc2nnc3n(CCC(C)C)c(=O)c4ccccc4n23)c1	i
Cc1ccc(C)c(N2CCN(CCN3C(=O)c4ccc(-c5ccco5)n4CC3(C)C(=O)NC3CCCCCC3)CC2)c1 (stereo not drawn)	i
CC(C)(O)CCc1cccc(C(=O)NCCCc2ccccn2)c1	i
CC1(C)O[C@@]2(C)CC[C@@H]1C[C@@H]2OC1OC(CO)C(O)C(O)C1O (stereo partly drawn)	+
CCc1cc2c(cc3n2CC(C(=O)NC2CCCCCC2)(c2ccccc2)N(Cc2cccc(F)c2)C3=O)s1 (stereo not drawn)	i
CN1C(=O)c2cc(C(=O)NCc3ccc4c(c3)OCO4)nn2CC1(C)C(=O)NCc1ccccc1 (stereo not drawn)	i
COc1cc(Cl)c(C)cc1N1C(=O)CSc2c(c3ccccc3n2C)C1C(=O)NCc1ccccc1 (stereo not drawn)	i
CC1(C)CC[C@]2(C(=O)O[C@@H]3O[C@H](CO)[C@@H](O)[C@H](O)[C@H]3O)CC[C@]3(C)C(=CCC4[C@@]5(C)C[C@@H](O)[C@H](O)C(C)(C)C5[C@H](O)C[C@]43C)[C@@H]2[C@@H]1O (stereo partly drawn)	i
CC1(C(=O)NC2CCCCCCC2)Cc2ccccc2C(=O)N1CC1CCCO1 (stereo not drawn)	i
COc1ccc(-c2n[nH]n3c2nc(=O)c2ccc(C(=O)NCc4ccccc4Cl)cc23)cc1	i
O=S(=O)(NCCn1c(CCc2ccccc2)nc2ccccc21)c1ccc2c(c1)CCCC2	i
CCOC(=O)Cn1cccc1-c1nc(-c2ccc(OC)cc2)c(-c2ccc(OC)cc2)s1	+
CCCN1C(=O)c2cc3ccccc3n2CC1(C)C(=O)NC1CCCCCC1 (stereo not drawn)	i
CC1(C(=O)NC2CCCCCC2)Cn2c(cc3ccccc32)C(=O)N1Cc1ccco1 (stereo not drawn)	i
COc1ccc(Cl)cc1NC(=O)Cn1nc2n(CCC(C)C)c(=O)c3ccccc3n2c1=O	i
CC(C)CNC(=O)c1ccc2c(=O)n(CC(C)C)c3nn(Cc4ccccc4Cl)c(=O)n3c2c1	i
COc1ccc2c(c1)CC(NS(=O)(=O)c1cc(Cl)ccc1OC)CO2 (stereo not drawn)	i
COc1c(-c2ccc(O)cc2)cc(OC)c2c1oc1cc(O)c(OC3OC(CO)C(O)C3O)cc12 (stereo not drawn)	i
CC(=O)Nc1c2n(c3ccc(F)cc13)CC(C)(C(=O)NC1CCCCC1)N(Cc1ccccc1)C2=O (stereo not drawn)	i
Cc1ccc(CNc2ncnc3ccc(-c4ccc(CO)o4)cc23)o1	+
CCOC(=O)c1cc2n(n1)CC(C)(C(=O)NC1CCCCC1)N(c1ccc(F)cc1C)C2=O (stereo not drawn)	i
C[C@@H]1CN(c2c(F)c(F)c3c(=O)c(C(=O)O)cn(C4CC4)c3c2F)C[C@H](C)N1	i
O=C1COc2ccc(N3CCOCC3)nc2CN1Cc1ccc(F)cc1	i
O=C(CCc1nnc2n(CCc3ccccc3)c(=O)c3ccccc3n12)NCc1ccc2c(c1)OCO2	i
SMILES	Methyltransferases
CN1C(=O)c2cc(C(=O)NCCCN3CCCC3)nn2CC1(C)C(=O)NCc1ccccc1 (stereo not drawn)	i
CC1(C(=O)NC2CCCCCC2)Cn2c(ccc2-c2ccco2)C(=O)N1Cc1ccccc1F (stereo not drawn)	i
O=C1NCCN1C1CCN(Cc2cccnc2)CC1	i
CCOC(=O)C1(CCOc2ccccc2)CCN(Cc2ccc(O)c(Cl)c2)CC1	i
COc1cc2c(Nc3ccc(Br)cc3F)ncnc2cc1OCC1CCN(C)CC1	+
CCc1ccc(NC(=O)CN(C)S(=O)(=O)c2ccc3[nH]c4c(c3c2)CCCC4)cc1	i
CC(=O)OC1CC(=O)C2(C)C3CC4=C(OC(C)CC4=O)OC3(C)CCC2C1(C)C (stereo not drawn)	+
C=Cc1ccc(Cn2nc3n(CCC(C)C)c(=O)c4ccccc4n3c2=O)cc1	i
CC(C)OCCCN1C(=O)c2ccc(-c3ccccc3)n2CC1(C)C(=O)NC1CCCCC1 (stereo not drawn)	i
CN(Cc1ccc(C(=O)O)cc1)c1ccc(OCc2c(-c3c(Cl)cccc3Cl)noc2C2CC2)nc1C(F)(F)F	+
Cc1cccc2c1cnn2C(=O)CCC(=O)N1CCN(c2ccccn2)CC1	i
CCOC(=O)c1ccc(Nc2ncnc3ccc(Br)cc23)cc1	i
Cc1cc2[nH]c(=O)[nH]c2cc1S(=O)(=O)N1CCC(C)CC1	i
CCCn1c(=O)c2ccc(C(=O)NC3CCCCC3)cc2n2c(=O)n(Cc3ccccc3)nc12	i
C=C1C(=O)O[C@H]2C1CCC(C)=C1C(=O)C=C(C)[C@@]12O (stereo partly drawn)	i
Cc1cc(O)c(-c2ccc([C@@H](C)CN(C)C)cc2)c2c1[nH]c(=O)c1sccc12	+
Cc1cnc(Nc2cccc(CN3CCOCC3)c2)nc1Nc1cccc(S(=O)(=O)NC(C)(C)C)c1	i
Cc1[nH]c(/C=C2\C(=O)Nc3cc(-c4ccccc4)ccc32)c(C)c1CCC(=O)O	i
CCOC(=O)c1cc2n(n1)CC(C)(C(=O)NC1CCCCC1)N(c1ccc(C)c(C)c1)C2=O (stereo not drawn)	i
CC(C)=C1C[C@@]2(C)C(=CC1=O)CC[C@@H](O)[C@@H]2C	i
N=C(N)SCCN	+
C[C@]12C[C@@H](O)[C@@H]3C[C@@]1(O[C@@H]1O[C@H](CO)[C@@H](O)[C@H](O)[C@H]1O)[C@]3(COC(=O)c1ccccc1)C(=O)O2	+
CC(C)c1nc(-c2ccc(NC(=O)Nc3cccc(C(F)(F)F)c3)c3ccccc23)c2c(N)nccn12	+
CC(C)Cn1c(=O)c2ccc(C(=O)NC3CCCC3)cc2n2c(=O)n(Cc3ccc(Cl)cc3)nc12	i
CN1C(=O)c2cc(C(=O)NCc3ccccc3F)nn2CC1(C)C(=O)NC1CCCCC1 (stereo not drawn)	i
SMILES	Methyltransferases
CCOc1ccc(N2C(=O)c3cc4ccccc4n3CC2(C)C(=O)NC2CCCC2)cc1 (stereo not drawn)	i
Cc1ccc(Cn2c(=O)c3ccc(C(=O)NC(C)C)cc3n3c(=O)n(Cc4ccccc4F)nc23)cc1	i
CCC(C)NC(=O)c1ccc2c(=O)nc3c(-c4cccc(F)c4)n[nH]n3c2c1 (stereo not drawn)	i
O=C(/C=C/c1ccccc1)OC[C@]12O[C@H]1[C@@H](O)[C@@H]1C=CO[C@@H](O[C@@H]3O[C@H](CO)[C@@H](O)[C@H](O)[C@H]3O)[C@@H]12	+
O=c1c2ccccc2n2c(-c3cc(Cl)ccc3O)nnc2n1Cc1ccccc1	i
CC1CCC(NC(=O)C2(C)Cn3c(cc4occc43)C(=O)N2Cc2ccc(OC(C)C)cc2)CC1 (stereo not drawn)	i
CC1CC(C)CN(CCCN2C(=O)c3cc4sccc4n3CC2(C)C(=O)NC2CCCCCCC2)C1 (stereo not drawn)	i
COc1ccc(CN2C(=O)c3cc4ccccc4n3CC2(C)C(=O)NCCC(C)C)cc1 (stereo not drawn)	i
COc1ccccc1CCNC(=O)c1ncn2c1C(=O)N(C1CC1)C(C)(C(=O)NCc1ccc(F)cc1)C2 (stereo not drawn)	i
C[C@H](/C=C/[C@@]1(O)[C@H](C)CC(=O)CC1(C)C)O[C@@H]1O[C@H](CO[C@@H]2OC[C@@H](O)[C@H](O)[C@H]2O)[C@@H](O)[C@H](O)[C@H]1O	i
